# Source: PubChem BioAssay
# uPA surface inh = qHTS for Inhibitors of Cell Surface uPA Generation; AID 540303, 2011; cell surface uPA generation assay, qHTS; Potency, µM (top dose mostly 38.3 µM), for the others: at the top dose activity change, negative = inhibition, actives largely listed as inhibitors; 330,000 tested, 0.31% active; active = well fitted inhibition curve with a large enough effect; inconclusive = small, poorly fitted or top-dose-only effect; inactive = no such curve, though single readings can be large or run the other way; tested in mouse RAW 264.7 cells; also: potency is read from the fitted curve at half-maximal effect; nearly all actives have a fitted effect of over 55% in size
# TDP1 cell noCPT = qHTS for Inhibitors of human tyrosyl-DNA phosphodiesterase 1 (TDP1): qHTS in cells in absence of CPT | DT40 Tdp1-/- hTDP1 cells, no CPT, ATP luminescence, 48 h | Potency, µM (doses to about 46.2 µM), inactives show top-dose activity change, negative = growth inhibition, usual class: inhibitors | 420,000 tested, 15% active | AID 686978, 2013; also: potency is read from the fitted curve at half-maximal effect; nearly all actives have a fitted effect of over 55% in size
#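 Luminescent ATP content (CellTiter-Glo) served as the growth readout. Knockout chicken DT40 cells expressing human TDP1 were exposed to compounds without camptothecin for a minimum 48 hr at 37 °C.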
# HT1080 IDH1KD tx = qHTS for induction of synthetic lethality in tumor cells producing 2HG: qHTS for the HT-1080-IDH1KD cell line | HT-1080 IDH1 knockdown viability, ATP luminescence, 48 h | Potency, µM (highest dose often 46.1 µM), for the others: at the top dose activity, negative = toxicity, usual class: cytotoxic | 360,000 tested, 2% active;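 also: potency is read from the fitted curve at half-maximal effect; 0% = DMSO wells and -100% = cell-free medium wells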
#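 IDH1KD HT-1080 cells, 750/well, RPMI + 5% FBS; compound pinned after 2 h settling; 48 h, 37 °C; CellTiter-Glo luminescence; % activity normalised to DMSO and no-cell wells; curves fitted, classed by r2 and efficacy.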
# TDP1 cell CPT = qHTS for Inhibitors of human tyrosyl-DNA phosphodiesterase 1 (TDP1): qHTS in cells in presence of CPT. 420,000 tested, 12% active. chicken DT40 Tdp1-/-;hTDP1 cells + 20 nM CPT, ATP luminescence, 48 h. AID 686979, 2013. Potency, µM (highest dose often 46.2 µM), inactives show at the highest dose activity change, negative = growth inhibition, most hits filed as inhibitors; also: potency is read from the fitted curve at half-maximal effect; nearly all actives have a fitted effect of over 55% in size
#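 Cell growth measured by CellTiter-Glo luminescence after a minimum 48 h, 37 C compound exposure with 20 nM CPT in Tdp1-knockout DT40 cells stably expressing hTDP1, seeded 400/well; qHTS titration format.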
# IL-1B inflam inh = qHTS for Inhibitors of Inflammasome Signaling: IL-1-beta AlphaLISA Primary Screen; activity change, % at 57.5 µM; THP-1 LPS/ATP IL-1B secretion, AlphaLISA, 16 h; hits give low values; 360,000 tested, 4.7% active; in the data active = activity change below about -50%; inconclusive = mostly about -30% to -49%
#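 THP-1 cells pretreated 1 hr with compounds (up to 57.5 uM final), then stimulated with LPS (250 ng/mL final) plus ATP (1.25 mM final); secreted IL-1B measured by AlphaLISA after 16 hr, decreased signal indicating inhibition.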
# HT1080NT lethal = qHTS for induction of synthetic lethality in tumor cells producing 2HG: qHTS for the HT-1080-NT fibrosarcoma cell line; HT-1080-NT fibrosarcoma viability, CellTiter-Glo ATP luminescence, 48 h; Potency, µM (titrated, usually from 46.1 µM), for the others: at the top dose activity, negative = less viability, actives largely listed as cytotoxic; 360,000 tested, 1.6% active;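 also: NT is the 2HG producing partner of a matched IDH1 knockdown line; potency is read from the fitted curve at half-maximal effect; 0% = DMSO-treated cells and -100% = media-only wells without cells; nearly all actives have a fitted effect of over 55% in size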
#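 HT-1080-NT; 750 cells/well; 5% FBS RPMI; 48 h compound, 37 degrees C; CellTiter-Glo luminescence; curve fitting and curve-class assignment.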
# The depositor's hits bear a star; u = inconclusive; x = no result shown; [ ] = remark or other dose. Hits are enriched below; roughly 19% of the tested compounds scored in any of these assays. Unless noted, calls follow the shape of the dose curve; as a rule, active = well fitted curve in the direction sought with a large enough effect; inconclusive = small, poorly fitted or top-dose-only effect, or another doubt; inactive = no such curve, though single readings can be large; an effect the other way counts as inactive or inconclusive. Unless noted, % is scaled to controls: 0 for no effect and ±100 for the full control effect.
SMILES,uPA surface inh,TDP1 cell noCPT,HT1080 IDH1KD tx,TDP1 cell CPT,IL-1B inflam inh,HT1080NT lethal
CCOc1ccc2nc(NC(=O)CSc3nc4c(c(=O)n(C)c(=O)n4C)n3C(C)C)sc2c1,-11%,15µM*,4%,23µM*,8,-7%
COCC(=O)Nc1cc(C(=O)N[C@H]2CCCCNC2=O)c2c(c1)nc(-c1ccncc1)n2C,x,-14%,x,13%[9.04 µM],x,x
CCOC(=O)C1=CN(Cc2cccc(F)c2)S(=O)(=O)N(CC)C1c1ccc(C(F)(F)F)cc1 (stereo not drawn),6%,23µM*,-3%,21µM*,-2,-3%
Cc1nc(NC2CCCCC2)c2nnn(Cc3ccccc3Cl)c2n1,32%,u,-3%,u,1,-8%
Cc1cc(Cl)ccc1NC(=O)C1CCCN(c2nnc(C)c3c(C)n(-c4ccccc4)nc23)C1 (stereo not drawn),x,-14%,x,6%,x,x
CCCS(=O)(=O)NC(=O)C1(C)CCN(C(=O)c2ccc(C(F)(F)F)nc2C)C1 (stereo not drawn),x,4%,9%,-5%,0,u
CC(=O)N(c1ccccc1)C1CC(C)N(C(=O)c2ccccc2)c2ccccc21 (stereo not drawn),11%,7.3µM*,15%,8.2µM*,0,-1%
CC(C)COCc1ccc(O)c2ncccc12,-7%,0.65µM*,10µM*,0.92µM*,127,21µM*
COc1ccc2cc(C3OCCO3)c(Cl)nc2c1,-6%,-10%,13%,-1%,-9,u
CCCSc1ncc(Cl)c(C(=O)Nc2sc(C(C)=O)c(C)c2C(=O)OCC)n1,x,-24%,x,3%,x,x
O=C(Nc1ccccc1C(=O)NCc1ccco1)Nc1cccc2ccccc12,u,12µM*,u,21µM*,u,u
O=C(O)CC(=O)Nc1cc(Cl)ccc1O,-5%,4%,20%,-13%,9,10%
O=C(NC1CC(=O)N(c2ccc3c(c2)OCCO3)C1)N1CCC(O)CC1 (stereo not drawn),1%,-3%,-1%,6%,8,3%
OC(COc1ccc2ccccc2c1Br)Cn1cnc(-c2ccccc2)c1 (stereo not drawn),11%,u,u,u,-96*,u
Cc1ccc(C)n1-c1ccc(-c2ccnc(N)n2)cc1,-7%,u,-1%,-30%,-83*,-5%
COCCCn1c(SCc2ccc(OC)cc2)nc2cc(OC)c(OC)cc2c1=N,-2%,u,3%,-30%,42,-4%
COc1ccc(NC(=O)c2cccc(-n3c(C)ccc3C)c2)c(OC)c1,-7%,26µM*,-26%,u,-61*,-16%
CC(=O)NC(Cc1c(F)c(F)c(F)c(F)c1F)C(=O)NCC(N)C(=O)c1ccccc1 (stereo not drawn),x,20µM*,-3%,u,x,15%
COCCn1c(=N)c(C(=O)NCCc2ccccc2)cc2c(=O)n3cccc(C)c3nc21,-8%,u,-1%,u,18,-1%
CSc1ncccc1C(=O)N(C)CC(=O)Nc1cccc(F)c1,-5%,2%,-1%,0%,20,29%
COc1cc(NC(=O)CCC(=O)Nc2ccc3nc(N4CCOCC4)cc(C)c3c2)cc(OC)c1OC,3%,u,8%,0%,-10,-1%
CCOc1ccc(OCC(=O)Nc2ccc(S(=O)(=O)Nc3cc(C)nc(C)n3)cc2)cc1,7%,-24%,4%,2%,142,6%
COc1cc(/C=N/Nc2ncc(C(F)(F)F)cc2Cl)cc(OC)c1O,-3%,u,0%,u,-10,3%
CSc1ncc(C(=O)Nc2cc(C)cc(C)c2)c(-c2ccccc2)n1,x,u,x,-28%,x,x
CCOC(=O)C1=C(N)n2c(s/c(=C\c3ccco3)c2=O)=C(C(=O)OC(C)C)C1c1ccco1 (stereo not drawn),4%,21µM*,-9%,u,-8,13%
SMILES,uPA surface inh,TDP1 cell noCPT,HT1080 IDH1KD tx,TDP1 cell CPT,IL-1B inflam inh,HT1080NT lethal
CN(C[C@H](Cc1ccccc1)N(C[C@H](Cc1cccc2ccccc12)N(CCc1ccccc1)N=O)N=O)N=O,14%,u,13%,u,22,0%
CCOC(=O)c1csc(N)c1-c1ccc([N+](=O)[O-])cc1,-4%,u,1%,-10%,-21,15%
O=C(Nc1cccc(Br)c1)c1cccc(OC(=S)N2CCOCC2)c1,-8%,u,u,u,-67*,-4%
Cc1cccc(N=C2CCCC2C(=O)Nc2cccc(C)c2C)c1C (stereo not drawn),-1%,-9%,7%,-27%,-7,10%
Cc1nnsc1C(=O)NCC1Cc2cccc(-c3ncccn3)c2O1 (stereo not drawn),x,0%,x,20%[9.04 µM],x,x
O=C(NC12CC3CC(CC(C3)C1)C2)N1CCN(S(=O)(=O)c2ccc(Cl)cc2)CC1,x,23µM*,-3%,18µM*,-3,-7%
O=C(CN1C(=O)c2cccnc2Oc2ccc(Cl)cc21)Nc1ccccc1F,-6%,18µM*,-16%,u,5,1%
Cc1[nH]c2c(Br)cccc2c1[C@H]1[C@@H](CC#N)C1(C)C,6%,u,u,16µM*,27,u
COc1ccc(Br)cc1CNC(=O)CN1C(=O)c2cccnc2Oc2ccc(C)cc21,x,12µM*,x,u,x,x
O=C(/C=C/c1cccc(Br)c1)c1ccc2c(c1)OCO2,0%,u,u,u,-104*,u
COc1cc(/C=N\NC(=O)c2ccc(-c3ccccc3)cc2)cc(OC)c1OC(C)=O,3%,-25%,-12%,u,-50*,-4%
O=C1/C(=C/c2ccc(N3CCCC3)cc2)NC(=S)N1C1CC1,-16%,16µM*,7.9µM*,16µM*,-77*,6.3µM*
CCCNC(=O)c1cc(C2CCCCN2C(=O)CCCc2ccccc2)on1 (stereo not drawn),x,-20%,u,-23%,26,4%
